High-throughput results from PubChem BioAssay.
An excerpt weighted towards active compounds, which were near 2.7% of everything screened.
MITF TRPM1 inh: inhibitors of MITF-dependent TRPM1 promoter reporter, primary screen, cell-based, SK-MEL-5, single point, luciferase. SK-MEL-5 TRPM1 promoter luciferase, 24 h. inhibition, % at 12.5 µM. hit rate 0.83% among 330,000. AID 488899, 2010;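 active means mean inhibition across replicates of 60% or more, whatever share of single replicates reaches that level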
CF NFkB block: inhibitors of PAF-induced NF-kB signaling, primary screen, cell-based, GFP fluorescence, uHTS; KKLEB NF-kB-GFP reporter, GFP fluorescence overnight; inhibition, % at 5 µM; hit rate 0.86% among 360,000; AID 588850, 2011;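 active means at least 50% inhibition at 5 µM, scaled per plate between neutral and stimulator controls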;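 further: PAF is a Pseudomonas aeruginosa culture filtrate used as stimulus; plate controls were PAF-stimulated DMSO wells for no effect and unstimulated DMSO wells for full effect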
HIF-2a inh: HIF-2a reporter inhibitors, primary screen, luminescence, 786-0 RCC cells; 786-0 RCC cells HIF-2a reporter, luciferase luminescence, overnight; inhibition, % at 18.8 µM; hit rate 0.72% among 360,000; AID 624352, 2012;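 active means inhibition of the luminescence signal of 40% or more relative to plate controls, in a single-dose primary screen at 18.75 µM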
KKLEB tox: cytotoxicity in KKLEB CF airway cells, primary screen, cytotoxicity control for CF NF-kB inhibitor project, cell-based, uHTS, fluorescence assay plates | KKLEB CF airway cells viability, ATPlite luminescence, overnight; stronger effect = lower value; cells stimulated with P. aeruginosa culture filtrate | activity change (cytotoxicity), % at 5 µM | hit rate 0.36% among 360,000;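 active means corrected activity change at or below -50% at 5 µM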
Peg3 promoter: Peg3 promoter-driven luciferase inhibitors, primary screen, cell-based, HeLa, luciferase luminescence. HeLa PEG-Prom luciferase reporter, overnight. AID 588405, 2011. hit rate 1.7% among 360,000. inhibition, % at 20 µM;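 active means inhibition of at least 50% at 20 µM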
Shn3 3UTR inh: reduction of Shn3 3'UTR firefly luciferase signal, primary screen, Schnurri-3 inhibitor project, cell-based, Clone20 osteoblasts, set 2 | Clone20 osteoblast Shn3 3'UTR firefly luciferase, 24 h | inhibition, % at 12.5 µM | hit rate 0.52% among 360,000;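 active means mean inhibition of at least 75% with every replicate also reaching 75%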;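 further: 0% = median of neutral control wells and 100% = pilot-screen positive control compound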
Mdm2 MdmX conf: retested Mdm2-MdmX interaction blockers, confirmation, cell-based, luminescence, single concentration, set 2; hit rate 99% among 740; inhibition, % at 8 µM; shares compounds with HIF-2a inh; AID 504601, 2011; SaOS-2 split-luciferase Mdm2/MdmX complementation;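 active means mean inhibition of the luminescence signal across two replicates at or above 26 percent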
HIF-2a conf: HIF-2a reporter inhibitor retest, confirmation, luminescence, 786-0 RCC cells; HIF-2a luciferase reporter luminescence, overnight; shares compounds with HIF-2a inh; inhibition, % at 18.8 µM; hit rate 56% among 1,800;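 active means mean inhibition across four replicates of at least 40 percent at the single tested concentration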
HIF-1a cs: HIF-1a luciferase reporter signal reduction – MiaPaCa-2 cells, single concentration, counter-screen for HIF-2a inhibitor project, confirmation; shares compounds with HIF-2a inh; MiaPaCa-2 HIF-1a luciferase reporter, desferoxamine, overnight; inhibition, % at 18.8 µM; hit rate 72% among 1,800; AID 651589, 2012;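 active means mean inhibition of the reporter signal across four replicates at the single tested dose of 50% or more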
* = called active by the depositor.

`COc1cc(CNC2CCCCCCC2)cc(Cl)c1OCC(N)=O` gave MITF TRPM1 inh 7, CF NFkB block -12, HIF-2a inh 20, KKLEB tox 14, Peg3 promoter 2 and Shn3 3UTR inh -2.
For O=C(COC(=O)Cc1c[nH]c2ccccc12)Nc1cccc(Br)c1 the results were CF NFkB block -23, HIF-2a inh 8, KKLEB tox 12, Peg3 promoter 7 and Shn3 3UTR inh -11.
COc1ccc(C(NC(=O)c2c(F)c(F)c(F)c(F)c2F)c2ccccc2)cc1 (stereo unspecified) was read as MITF TRPM1 inh 40, CF NFkB block -14, HIF-2a inh 83*, KKLEB tox -12, Peg3 promoter 93*, Shn3 3UTR inh 41, HIF-2a conf 57* and HIF-1a cs 100*.
Screening O=C(NCCCN1CCOCC1)/C(=C/c1ccc(-c2cccc([N+](=O)[O-])c2)o1)NC(=O)c1ccccc1 returned CF NFkB block -21, HIF-2a inh -13, KKLEB tox -1, Peg3 promoter 2 and Shn3 3UTR inh 16.
For N#Cc1ccccc1COc1ccc(/C=C/C(=O)O)cc1 the results were MITF TRPM1 inh 55, CF NFkB block 3, HIF-2a inh 87*, KKLEB tox -6, Peg3 promoter 10, Shn3 3UTR inh 42, HIF-2a conf 89* and HIF-1a cs 56*.
Screening CS(=O)(=O)c1nc(-c2ccc(F)cc2)cc(C(F)(F)F)n1 returned MITF TRPM1 inh 97*, CF NFkB block 92*, HIF-2a inh 95*, KKLEB tox -96*, Peg3 promoter 106*, Shn3 3UTR inh 89*, HIF-2a conf 55* and HIF-1a cs 102*.
`COc1cc(C=C2C(=O)C=CC2=O)ccc1O` gave HIF-2a inh 84*, HIF-2a conf 99* and HIF-1a cs 95*.
Screening CC1=CC(C)(C)Nc2ccc(OC(=O)c3cccnc3)cc21 returned MITF TRPM1 inh -2, CF NFkB block 38, HIF-2a inh 75*, KKLEB tox -9, Peg3 promoter 57*, Shn3 3UTR inh 49, HIF-2a conf 86* and HIF-1a cs 94*.
Screening O=C(NCCCN1CCOCC1)c1cc(-c2ccc(Br)cc2)on1 returned MITF TRPM1 inh -8, CF NFkB block -9, HIF-2a inh 58*, KKLEB tox -6, Peg3 promoter -16, Shn3 3UTR inh 22, HIF-2a conf 19 and HIF-1a cs 62*.
Screening CC(=O)Nc1ccc(Nc2cc(N3CCOCC3)c3nonc3c2[N+](=O)[O-])cc1 returned MITF TRPM1 inh 13, CF NFkB block -3, HIF-2a inh 42*, KKLEB tox -10, Peg3 promoter 14, Shn3 3UTR inh -8, HIF-2a conf 5 and HIF-1a cs 76*.
`Cc1ccccc1Oc1cc(-n2ncc(Cl)c(Cl)c2=O)ncn1` gave MITF TRPM1 inh 94*, CF NFkB block 96*, HIF-2a inh 98*, KKLEB tox -100*, Peg3 promoter 105*, Shn3 3UTR inh 96*, HIF-2a conf 100* and HIF-1a cs 106*.
For CC1=CC(C)(C)Nc2ccc(OC(=O)C(C)N3C(=O)c4ccccc4C3=O)cc21 (stereo unspecified) the results were MITF TRPM1 inh 13, CF NFkB block 8, HIF-2a inh 78*, KKLEB tox -6, Peg3 promoter -18, Shn3 3UTR inh 78, HIF-2a conf 90* and HIF-1a cs 94*.
`O=C(O)c1ccc(/C=N/NC(=O)c2ccc(NS(=O)(=O)c3cccs3)cc2)cc1` gave MITF TRPM1 inh 2, CF NFkB block 31, HIF-2a inh 14, KKLEB tox 6, Peg3 promoter -1 and Shn3 3UTR inh -22.
Screening CC(=O)Nc1ccc(NC(=O)c2c([N+](=O)[O-])c(C(C)(C)C)nn2C)cc1 returned MITF TRPM1 inh 11, CF NFkB block 4, HIF-2a inh 60*, KKLEB tox 8, Peg3 promoter 2, Shn3 3UTR inh 9, HIF-2a conf 67* and HIF-1a cs 36.
`COc1ccccc1C(=O)NCC(=O)N(C)Cc1nc2ccccc2c(=O)[nH]1` gave CF NFkB block -4, HIF-2a inh 13, KKLEB tox -19, Peg3 promoter 4 and Shn3 3UTR inh 1.
`O=S(=O)(/C(=C/c1ccc(C(F)(F)F)cc1)c1nc2ccccc2[nH]1)c1ccccc1` gave MITF TRPM1 inh 91*, CF NFkB block 84*, HIF-2a inh 90*, KKLEB tox -64*, Peg3 promoter 106*, Shn3 3UTR inh 39, HIF-2a conf 99* and HIF-1a cs 107*.
CC1=C(C(=O)N(C)C)CC(CC(=O)NCc2cccs2)C(=O)N1Cc1ccc(C(C)(C)C)cc1 (stereo unspecified) was read as CF NFkB block -8, HIF-2a inh -1, KKLEB tox -6, Peg3 promoter 3 and Shn3 3UTR inh -8.
For Cc1cc(NC(=O)CCCS(=O)(=O)c2nc(-c3cccs3)cc(C(F)(F)F)n2)no1 the results were MITF TRPM1 inh 95*, CF NFkB block 90*, HIF-2a inh 94*, KKLEB tox -53*, Peg3 promoter 106*, Shn3 3UTR inh 95*, HIF-2a conf 56* and HIF-1a cs 104*.
`Cc1c(NC(=O)Nc2ccc(Cl)cc2)c(=O)n(-c2ccccc2)n1C` gave MITF TRPM1 inh -4, CF NFkB block -5, HIF-2a inh -4, KKLEB tox -7, Peg3 promoter 9 and Shn3 3UTR inh -17.
For O=C(COc1cc(O)c2c(=O)cc(-c3ccccc3)oc2c1)c1ccccc1 the results were MITF TRPM1 inh -21, CF NFkB block 0, HIF-2a inh -22, KKLEB tox -9, Peg3 promoter -19 and Shn3 3UTR inh -7.
